Screening results from PubChem.
Hits are enriched below; roughly 3.6% of the tested compounds scored in any of these assays.
mHTT-CaM PPI inh – inhibitors of human mutant huntingtin-calmodulin interaction; P42858; AlphaScreen His-mHTT/GST-CaM binding, luminescence; inhibition, % at 15 µM; 190,000 compounds, 3.6% hits
Pf apPOL inh – Pf-apPOL DNA polymerase inhibition | Recombinant Pf-apPOL, molecular beacon fluorescence, 1.5 h | inhibition, % at 10 µM | 210,000 compounds, 0.25% hits | AID 1794808
Each line names hits and unclear results; the compound was inactive in the other large screens; ! = not confirmed by another sample. Cut-off read from the data, not from the text of the source: active = inhibition above about 50%; inactive = the rest.

Cc1ccccc1NC(=O)CC1SC(=Nc2ccc(O)cc2)NC1=O (configuration not stated)	none
COc1cccc(Oc2coc3cc(OS(C)(=O)=O)ccc3c2=O)c1	none
O=C(Cc1nc(-c2ccccn2)n[nH]1)Nc1ccccc1F	mHTT-CaM PPI inh 94
CCOc1ccc(-c2cccc(NC(=O)c3ccc(F)cc3F)c2)nn1	none
CCN(CC)c1cc(C)c2cc(NC(=O)/C=C/c3ccc4c(c3)OCO4)ccc2n1	none
Cc1cccc(NC(=O)COc2c(C)cc(Cl)cc2Cl)n1	Pf apPOL inh 58.3
COc1ccccc1[C@H]1C(c2cccc(Cl)c2)=NN(c2ccccc2)[C@@H]1CO	mHTT-CaM PPI inh 66
Cc1ccc(C2C=C(c3cccc(Br)c3)Nc3ncnn32)cc1 (configuration not stated)	none
O=S1(=O)c2ccc(N3CCCC3)cc2Oc2ccccc2CN1Cc1cn(Cc2ccc(Cl)cc2)nn1	none
Cc1nc2c(-c3ccc(Cl)cc3)c(C)nn2c(N)c1-c1ccccc1	none
COc1cc(C=C2SC(=S)N(c3ccc(O)c(C(=O)O)c3)C2=O)cc(OC)c1OC	mHTT-CaM PPI inh 66
Cc1ccc(C(=O)N/C(=C/c2ccco2)C(=O)NCCc2ccccn2)cc1C	none
N=C1S/C(=C\c2ccc(-c3cccc(Cl)c3)o2)C(=O)N1c1nccs1	mHTT-CaM PPI inh 57.0
COc1ccc(NC(=O)NC(c2ccccc2)c2ccccc2)cc1OC	mHTT-CaM PPI inh 62
CN(c1cc2c(c3c1ccn3C)C1CCC2C1)C1CCCCC1 (configuration not stated)	mHTT-CaM PPI inh 70
COc1ccc(C2CC(c3ccccc3Cl)=NN2C(=O)CN(C)C(C)=O)cc1 (configuration not stated)	mHTT-CaM PPI inh 96
Cc1c(Cl)c([N+](=O)[O-])nn1CCCC(=O)N1CCN(c2ccccc2)CC1	none
Nc1nnc(SCc2cc3c(cc2Cl)OCO3)s1	none
Cc1ccc(-n2c(=O)c3sccc3n(CC(=O)Nc3cc(C)[nH]n3)c2=O)cc1	none
COc1ccc(N2C(=O)CC(C(=O)N3CCCCC3C)C2c2ccc(F)cc2)cc1 (configuration not stated)	none
N#CC1=C(N)OC2=C(C(=O)CCC2)C1c1cc2c(cc1[N+](=O)[O-])OCO2 (configuration not stated)	mHTT-CaM PPI inh 90.3
CC(=O)C1=C(C)NC(SCC(=O)c2ccc([N+](=O)[O-])cc2)=C(C#N)C1c1ccccc1Cl (configuration not stated)	mHTT-CaM PPI inh 61
O=C(NCCN1CCN(c2ccccc2F)CC1)C1(n2cccc2)CCCCC1	none
CN(C)c1ccc([N+](=O)[O-])cc1Cl	none (no result: Pf apPOL inh)
O=C(NCCCn1nc(-c2ccc(Cl)cc2)ccc1=O)C1CCCC1	none
Cc1ccc(NC(=O)N2CC3CCCN3c3ccccc32)cc1F (configuration not stated)	mHTT-CaM PPI inh 90
Cc1cc(N2CCN(C)CC2)nc2ccc(NC(=O)/C=C/c3ccc4c(c3)OCO4)cc12	mHTT-CaM PPI inh 51
COc1ccc(CN(CCC2(Cc3ccccc3)CCOC(C)(C)C2)C(C)=O)cc1 (configuration not stated)	none
Cc1ccc(-c2csc(=Nc3cccc(Cl)c3)n2CCO)cc1	mHTT-CaM PPI inh 93.0
COc1ccccc1NC(=O)c1cc(S(=O)(=O)N2CCc3ccccc3C2)ccc1F	none
O=C(NCc1ccco1)c1ccc(NC(=O)N2CC3CCCN3c3ccccc32)cc1 (configuration not stated)	none
Cc1oc(C2CCN(C(=O)NCCc3ccccc3)CC2)nc1C(=O)N1CCCC1	none
O=C(CSc1ccccc1C(=O)O)c1ccc(Cl)cc1	none
O=C(NCc1ccc(F)cc1)C1CCC(CNS(=O)(=O)c2cccs2)CC1 (configuration not stated)	none
Cc1nccn1S(=O)(=O)c1cc(Cl)ccc1Cl	none
COc1cccc(N2CCN(c3ncc4c(n3)CCN(Cc3cccc(F)c3)C4)CC2)c1	mHTT-CaM PPI inh 58
C=CCc1cc(OC)c(O)c(-c2cc(CC=C)cc(OC)c2O)c1	mHTT-CaM PPI inh 61
CN(CC#CCC(O)(c1ccccc1)c1ccccc1)Cc1ccccc1	mHTT-CaM PPI inh 87.0
CCSc1nccc(=O)[nH]1	none
Cc1ccc(-n2c(SCC(=O)NCc3ccco3)nc3n[nH]c(C)c3c2=N)cc1C	none
Cc1ccc(C)c(C2=NN(C(=O)CN3CCOCC3)C(c3ccccc3C)C2)c1 (configuration not stated)	mHTT-CaM PPI inh 85
O=c1[nH]c(SCc2ccccc2Cl)nc2c1CN(Cc1ccccc1)CC2	none
COc1cccc(-c2nc(C3CCN(C(=O)c4ccc(Cl)c(Cl)c4)CC3)no2)c1	mHTT-CaM PPI inh 97
O=C(Nc1ccc2c(c1)OCCO2)C1CC(=O)N(CCc2c[nH]c3ccc(F)cc23)C1 (configuration not stated)	none
Cc1nc2c(C(=O)NCc3ccccc3)cnn2c(C)c1Cc1cccc(Br)c1	mHTT-CaM PPI inh 66
Cc1cccc(NC(=O)N2CCc3nc(-c4ccc(F)cc4)ncc3C2)c1	none
COc1ccccc1C(=O)N1CCCCC1CCN1CCCC1 (configuration not stated)	none
COc1cccc(N2CC(C(=O)NCC3(c4cccs4)CC3)CC2=O)c1 (configuration not stated)	none
COc1cc(/C=C2\C(=O)ON=C2C)cc(Br)c1OCc1ccccc1F	mHTT-CaM PPI inh 64
COc1ccc2cccc(CCNC(C)=O)c2c1	none (no result: mHTT-CaM PPI inh)
O=C(Nc1ccc(Cl)cc1)/C(=C1\Nc2ccc([N+](=O)[O-])cc2N1)[N+](=O)[O-]	none
CCOc1ccc(CN2CCc3nc(Nc4cccc(OC)c4)ncc3C2)cc1	none
O=C(Nc1nnc(C2CC(=O)N(c3ccc(F)cc3)C2)o1)c1ccc(Br)o1 (configuration not stated)	none
Cc1nc(N2CCOCC2)c2c(C)c(C(=O)Nc3ccc([N+](=O)[O-])cc3C)sc2n1	mHTT-CaM PPI inh 52
COc1cccc(N(C(C)=O)C2=C(NC3CCCCC3)C(=O)c3ccccc3C2=O)c1	mHTT-CaM PPI inh 62.2
CCCn1c(N2CCCC(C(=O)NC3CC3)C2)nc2ccccc21 (configuration not stated)	none
O=C1C=C(NCc2ccccc2)C2(CCCCC2)O1	none
O=C(Nc1ccc(F)cc1)C1CC(=O)N(CCc2c[nH]c3ccc(F)cc23)C1 (configuration not stated)	none
COc1ccc2[nH]c(C)c(C(C)=O)c2c1	none
Cc1nc(N2CCN(C(=O)C3CC3)CC2)c2c3c(sc2n1)CCCC3	none
CCCCC(=O)N1CCc2c(c(C(=O)NCc3ccc(F)cc3)nn2C)C1	none
Cc1ccc(N2NC(=O)/C(=C\c3ccccc3OCC#N)C2=O)cc1Cl	mHTT-CaM PPI inh 78
O[C@@H]1CN(CC2CCCCC2)[C@@H](c2ccc(Cl)cc2)C[C@H]1n1cc(C2CC2)nn1	none
O=C1c2ccccc2C(=O)c2c1oc1c3c(ccc21)OCN(C1CCS(=O)(=O)C1)C3 (configuration not stated)	mHTT-CaM PPI inh 91, Pf apPOL inh 69!
CCN(CC)C(=O)CC(c1cc(OC)c(OC)c(OC)c1)c1c(OC)cc(OC)c2ccc(=O)oc12 (configuration not stated)	none
COc1ccc2c(=O)c(Oc3ccc(C(=O)NC4CCS(=O)(=O)C4)cc3)coc2c1 (configuration not stated)	none
CCOC(=O)c1ccccc1NC(=O)N1CC2CCCN2c2ccccc21 (configuration not stated)	mHTT-CaM PPI inh 68
O=C(CN1CCc2ccccc2C1C(=O)N1CCCCC1)NCc1ccc(F)cc1Cl (configuration not stated)	none
O=C(c1ccc(C(F)(F)F)cc1)N1CCC(Cc2nnc(-c3ccccc3)o2)CC1	mHTT-CaM PPI inh 57
O=C(NC(c1ccc(Cl)cc1)c1ccc2cccnc2c1O)c1ccccc1 (configuration not stated)	mHTT-CaM PPI inh 100.0
COc1ccccc1NC(=O)Nc1ncccc1C	none
COc1ccc(C2C(C#N)=C(N)Oc3cccc(O)c32)cc1 (configuration not stated)	none
